Laboratory results from the supplement of paper PMC6555819.

Test system: VDR:RXRa (NR concentration 270 nM, RXRa partner concentration 90 nM)
Experiment: PBM binding z-score (relative to random genomic background probes); higher = stronger binding; sequences stand for … in GC…GCGATTGACAGCGTAGAATGAAGG
Method: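 Protein-binding microarray (Agilent 4x180K custom design, double-stranded 60-nt probes: 5' GC cap, 34-nt variable region, 24-nt constant primer region; full probe sequence given). Purified or IVT nuclear receptor:RXRα heterodimers (3:1 NR:RXRα, mostly 270:90 nM) or homodimers were incubated for 1 h in PBS with 2% milk and no ligand, then detected with Alexa488 antibodies. Fluorescence from o1-orientation probes (~5 replicates averaged) was converted to z-scores against 500 random hg19 background probes. Variable regions are seed direct-repeat (DR0–DR5) sites, all their single-nucleotide variants and half-site ablations.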

Row | Sequence | PBM binding z-score
1 | TCTTGTAGATCACAGGTTAAGAAAGCCGAAGCCT | 0.396
2 | GCTCGGAGGACAAGGTCATAGCTTTGTCCGTAGA | 3.33
3 | CGTCCAAGGTCTAAGGTCAGTGAAGAGATGACGG | 1.73
4 | CCGACTTGGGCAAGGTTACCATAACGCACAGCCA | 0.176
5 | AGAATGAGGTTTAGATCAGGGAAACAGAATACAT | -0.225
6 | AATACAGGGTCACCAGGCCAGAGTAGGTACGAAT | 4.82
7 | CCTACTGGGCCAAAAAGGTTATTGATGCCGATAA | 1.6
8 | GCGACTGGGGCAAAGAAGGTTACCATAAGGTTGG | 0.733
9 | CGTCCAAGATCAAGGTCAGTGAAAGAGACTCGAA | 1.62
10 | CCTAGTTGGTCAGGAGGTCACACAGCGGATATGA | 3.94
11 | CCTACCGGGCCATTCAGAGGTCATTGATCATATG | 4.24
12 | CCTAGTTGGTCAGTAGGTCACACACCGGATATGA | 1.91
13 | GATACAGGGTCAGCGAGAGGCCAGAGTATGGAAA | 3.67
14 | ACAGACCGGTGATGAAGGTAACTCAGGCTATCAT | -0.216
15 | ACAGACAGGTGATGAAGGTAACTAAGGCTATCAT | 0.295
16 | ATCTCTAGGTAAGACTCAGTTCGGTGAAGAACGC | 0.216
17 | ATCTCTAGGAAAAAGTTCAGTGAATCCCGAGGAT | 0.44
18 | TGGCCTAGGTCAGATCGGGCCAGTATACGCTATA | 0.424
19 | AGTATGAGGTTATTAAGATCAGGGAATTGCGGTC | 2.58
20 | TCATATAGGTAAATTCTAGGTGAAAGTCCGATCT | 1.14

Row | Sequence | PBM binding z-score
21 | AGTCCAAGTTCAGGACGAGGTAACGTAAAGCACG | 2.51
22 | CCTTGGAGGACAGAAGGTCAGAGCTGTCCGCTTT | 1.12
23 | GCTGCTAGGTCAGGTTGGTAAGCTAACGGGTACG | 0.241
24 | CGTCCAAGGTCAAAGGTCAGTGCAGAGATGACGG | 6.57
25 | CTACCACGGTGAACAAGGTCGTTGATTACTATTC | 3.47
26 | CGTCAAAGTTCAAGGTAACATAACAGAAAGCAGC | 3.63
27 | AGAACGAGGGCACGCTGTGTTGATAGCAGAGTAG | 0.783
28 | CTCGAAAGGTCGGTTGAGGTGGGTATACGGATAA | 1.63
29 | ATCTCTAGGTAAAGATAGTTTAGTGAATGCAAAT | 0.322
30 | TCTAGTAGGCCAGAGGGTCACTCAAGAGGTACGG | 1.91
31 | GCTATTAGTTGAAAGTGCAACCGAATGATTCTCG | 0.133
32 | TTGCCAAGGTGAGCTGAGGTCGTTGATCCAACTC | 3.93
33 | CGAACTAGGTCAAGGACAGTGAATCTCCGCACGC | 1.32
34 | TGTCAAAGTTCAATGGTAACGTAAGTATCCACAC | 3.81
35 | CCTGCTAGGTCATGTTCAGCTAATCTACAGTATG | 1.48
36 | CAAACTAGGTGAAGGTCAAAGTCGGTTTGTGCCA | 3.79
37 | GCGACTGGGGCAAAGCAGGTTGCCATAAGGTTGG | -0.612
38 | CCTTACGGGTCACTGAGAGGTTATAGCATTTGGA | 4.55
39 | CAGCCTAGGTCAGGGCCAGAATAGGAGGAACGTT | 0.0945
40 | CTCGAAAGGTCGTGCTAAGGTGAGTATACCAAAC | 3.87
